In PubChem BioAssay (Tox21):
Results filed as inconclusive are left out. Calls of active or inactive are those of the source. Unless noted, calls come from the whole dose curve; as a rule, active = well fitted curve in the direction sought with a large enough effect in the repeat runs; inconclusive = weak or mixed curves; inactive = no such curve, though single readings can be large; an effect the other way counts as inactive or inconclusive.

Key:
[1] = qHTS assay to identify small molecule antagonists of the estrogen receptor alpha (ER-alpha) signaling pathway using the BG1 cell line in the presence of 0.1 nM 17-beta-estradiol - cell viability counter screen (AID 1259241); conditions: VM7Luc4E2 (BG1) viability, CellTiter-Fluor protease, 22 h, 0.1 nM estradiol agonist added; series mostly up to 92.4 µM; note: nearly all actives have a fitted effect of over 40% in size
In short: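 The cell line endogenously expresses full-length ER-alpha and carries four EREs driving luciferase. Cells are cultured 5 days hormone-free, treated 22 hr with compounds and 0.1 nM estradiol, then viability is read by fluorescence.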

[2] = qHTS assay to identify small molecule antagonists of the androgen receptor (AR) signaling pathway using the MDA cell line in the presence of 0.5 nM R1881 - cell viability counter screen (AID 1259242); conditions: MDA-kb2 viability, CellTiter-Fluor protease fluorescence, 16 h; series mostly up to 92.4 µM; note: nearly all actives have a fitted effect of over 45% in size
In short: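 Live-cell protease activity was measured by CellTiter-Fluor fluorescence after 30 min. Before that, MDA-kb2 MMTV-luciferase cells had 16 hr at 37C without CO2, exposed to test compounds and 0.5 nM R1881 final.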

[3] = qHTS assay to identify small molecule phospholipidosis (PLD) inducers (AID 1259344; active = well fitted curve in the direction sought with a large enough effect; an effect the other way counts as inactive or inconclusive); conditions: HepG2 phospholipidosis, LipidTOX Red imaging, 24 h; series mostly up to 38.3 µM
In short: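 Cells (HepG2, 900 per well) attach for 4 h, receive LipidTOX Red and compound together, incubate 24 h at 37 C, are fixed 30 min with paraformaldehyde/Hoechst, then imaged at one site per well.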

[4] = qHTS assay to identify small molecule HDAC inhibitors (AID 1259364); conditions: HCT-116 HDAC-Glo I/II luminescence, 2 h; series mostly up to 92.4 µM; note: top concentration of the series differs between compounds; nearly all actives have a fitted effect of over 45% in size
In short: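 Luminescence read after 30 min room-temperature HDAC-Glo incubation measures cellular class I/II HDAC activity. Compounds were applied for 2 hr at 37 C to HCT-116 wild-type cells seeded the day before.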

[5] = qHTS assay to identify small molecule HDAC inhibitors - cell viability counter screen (AID 1259365); conditions: HCT-116 viability, CellTiter-Glo ATP luminescence, 2 h; series mostly up to 92.4 µM; note: nearly all actives have a fitted effect of over 50% in size
In short: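 Viability readout: CellTiter-Glo luminescence. Wild-type HCT-116 cells, 2hr compound treatment following overnight attachment at 37 C.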

[6] = qHTS assay to identify small molecule agonists of the sonic hedgehog signaling (Shh) pathway - cell viability counter screen (AID 1259366); conditions: NIH/3T3 Gli1-Luc viability, CellTiter-Fluor, 24 h; series mostly up to 92.4 µM; note: nearly all actives have a fitted effect of over 50% in size
In short: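 Viability measured fluorometrically (CellTiter-Fluor, 1hr, 37C) in 3T3 Gli1-Luc reporter cells after 23hr compound exposure within a 24hr incubation at 37C/5% CO2.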

[7] = qHTS assay to identify small molecule antagonists of the sonic hedgehog signaling (Shh) pathway - cell viability counter screen (AID 1259367); conditions: NIH/3T3 Gli1-Luc viability, CellTiter-Fluor, 24 h; series mostly up to 92.4 µM; note: nearly all actives have a fitted effect of over 55% in size
In short: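 Cytotoxicity was assessed in parallel with Shh reporter activity by measuring live-cell protease fluorescence (CellTiter-Fluor) in NIH/3T3 cells stably carrying Gli1-Luc, treated with compound under conditioned medium stimulation for 23 hr plus 1 hr reagent incubation.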

[8] = qHTS assay to identify small molecule agonists of the sonic hedgehog signaling (Shh) pathway (AID 1259368; calls by dose curve;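 note: NIH/3T3-derived 3T3Gli1-Luc cells carrying a stable Gli1-driven firefly luciferase reporter; nearly all actives have a fitted effect of over 15% in size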); conditions: NIH/3T3 Gli1-Luc reporter, luciferase, 24 h, hits give high values; series mostly up to 92.4 µM
In short: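 Luminescence was read after 30 min at room temperature with luciferase reagent. Before that, 3T3Gli1-Luc cells (NIH/3T3 clone, stable Gli1-Luc reporter; 2,000/well) were exposed to compounds for 24 hr at 37C, 5% CO2, compounds being added 4 hr post-plating.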

[9] = qHTS assay to identify small molecule antagonists of the sonic hedgehog signaling (Shh) pathway (AID 1259369; calls by dose curve; note: nearly all actives have a fitted effect of over 45% in size); conditions: NIH/3T3 Gli1-Luc reporter, Shh antagonist, luminescence 24 h; series mostly up to 92.4 µM
In short: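 Antagonist mode: compound added to 3T3 Gli1-Luc cells followed by conditioned-medium stimulation, 24 h at 37 C, 5% CO2. Inhibition taken as loss of Gli1-driven luciferase luminescence.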

[10] = molecular target: Estrogen receptor beta (Homo sapiens) (UniProt Q92731); experiment: qHTS assay to identify small molecule agonists of the estrogen receptor beta (ER-beta) signaling pathway (AID 1259377; active = well fitted activation curve with a large enough effect in the signal ratio in the repeat runs, not every such curve was filed as active; the % refers to the signal ratio); conditions: ER-beta-UAS-bla HEK293T, beta-lactamase FRET ratio, 16 h; series mostly up to 92.4 µM
Sequence of Estrogen receptor beta (Homo sapiens) (Q92731 whole entry, looked up): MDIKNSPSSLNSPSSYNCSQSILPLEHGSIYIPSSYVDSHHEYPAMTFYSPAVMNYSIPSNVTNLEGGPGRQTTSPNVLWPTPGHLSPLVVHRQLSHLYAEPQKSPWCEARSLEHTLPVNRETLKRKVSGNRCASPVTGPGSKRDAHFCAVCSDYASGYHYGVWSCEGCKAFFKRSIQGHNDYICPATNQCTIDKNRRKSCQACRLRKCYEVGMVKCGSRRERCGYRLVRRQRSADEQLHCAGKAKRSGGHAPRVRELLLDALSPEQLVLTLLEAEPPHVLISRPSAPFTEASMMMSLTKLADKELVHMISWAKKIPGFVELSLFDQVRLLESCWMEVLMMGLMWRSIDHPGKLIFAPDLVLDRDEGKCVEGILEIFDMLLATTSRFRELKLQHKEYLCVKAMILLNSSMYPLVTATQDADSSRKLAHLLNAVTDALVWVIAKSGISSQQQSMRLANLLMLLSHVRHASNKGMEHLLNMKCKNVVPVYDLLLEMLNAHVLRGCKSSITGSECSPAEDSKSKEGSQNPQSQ
In short: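 A UAS-controlled beta-lactamase reporter in ER-beta-UAS-bla HEK293T cells reports receptor activation. Compounds act for 16 hr at 37C in 2% charcoal-stripped serum, and a FRET substrate is read by fluorescence after 2 hours.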

[11] = molecular target: Estrogen receptor beta (Homo sapiens) (UniProt Q92731); experiment: qHTS assay to identify small molecule antagonists of the estrogen receptor beta (ER-beta) signaling pathway (AID 1259378; active = well fitted inhibition curve with a large enough effect in the signal ratio in the repeat runs, not every such curve was filed as active; the % refers to the signal ratio; note: potency is the fitted concentration of half-maximal effect); conditions: ER-beta-UAS-bla HEK293T, beta-lactamase FRET ratio, 16 h; series mostly up to 92.4 µM
In short: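 ER-beta-UAS-bla HEK293T (GripTite) cells in 2% charcoal-stripped FBS medium were preincubated 6 hr at 37C, dosed with compound, then stimulated with 1 nM E2 (final) for 16 hr; beta-lactamase reporter read by B/G FRET fluorescence after 2 hr substrate loading.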

[12] = qHTS assay to identify small molecule agonists of the androgen receptor (AR) signaling pathway in the presence of an antagonist - cell viability counter screen (AID 1259379); conditions: MDA-kb2 viability, CellTiter-Fluor, 16 h; series mostly up to 92.4 µM;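 note: MDA-kb2 human breast cancer cells carrying an MMTV luciferase reporter; nearly all actives have a fitted effect of over 25% in size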
In short: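 Cytotoxicity counter-screen run in the same wells as the nilutamide-challenged (3.0 µM final) AR agonist assay in MDA-kb2 cells. Compounds tested at 15 concentrations for 16 h, 37 °C without CO2; CellTiter-Fluor fluorescence read.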

[13] = qHTS assay to identify small molecule agonists of the estrogen receptor beta (ER-beta) signaling pathway - cell viability counter screen (AID 1259380); conditions: ER-beta-bla HEK293T viability, CellTiter-Glo luminescence, 16 h; series mostly up to 92.4 µM; note: nearly all actives have a fitted effect of over 30% in size
In short: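 Cell viability counter screen: CellTiter-Glo luminescence (30 min, room temperature) measured in the same wells as the beta-lactamase readout, after 16 hr compound exposure at 37C of ER-beta-bla HEK293T cells in 2% charcoal-stripped FBS medium.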

[14] = qHTS assay to identify small molecule antagonists of the estrogen receptor beta (ER-beta) signaling pathway - cell viability counter screen (AID 1259382); conditions: ER-beta-UAS-bla HEK293T viability, CellTiter-Glo luminescence, 16 h; series mostly up to 92.4 µM; note: nearly all actives have a fitted effect of over 55% in size
In short: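 Cytotoxicity was measured in the same wells by CellTiter-Glo luminescence after 30 min at room temperature. Cells were ER-beta-bla HEK293T in charcoal-stripped serum, given compound together with 1 nM E2 and incubated 16 h at 37C.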

[15] = molecular target: Estrogen receptor (Homo sapiens) (UniProt P03372); experiment: qHTS assay to identify small molecule agonists of the estrogen receptor alpha (ER-alpha) signaling pathway in the presence of an antagonist (AID 1259383; calls by dose curve; note: top concentration of the series differs between compounds; nearly all actives have a fitted effect of over 15% in size); conditions: VM7Luc4E2 cells, ERE-luciferase, +ICI-182,780, 22 h; series mostly up to 92.4 µM
Sequence of Estrogen receptor (Homo sapiens) (P03372 whole entry, looked up): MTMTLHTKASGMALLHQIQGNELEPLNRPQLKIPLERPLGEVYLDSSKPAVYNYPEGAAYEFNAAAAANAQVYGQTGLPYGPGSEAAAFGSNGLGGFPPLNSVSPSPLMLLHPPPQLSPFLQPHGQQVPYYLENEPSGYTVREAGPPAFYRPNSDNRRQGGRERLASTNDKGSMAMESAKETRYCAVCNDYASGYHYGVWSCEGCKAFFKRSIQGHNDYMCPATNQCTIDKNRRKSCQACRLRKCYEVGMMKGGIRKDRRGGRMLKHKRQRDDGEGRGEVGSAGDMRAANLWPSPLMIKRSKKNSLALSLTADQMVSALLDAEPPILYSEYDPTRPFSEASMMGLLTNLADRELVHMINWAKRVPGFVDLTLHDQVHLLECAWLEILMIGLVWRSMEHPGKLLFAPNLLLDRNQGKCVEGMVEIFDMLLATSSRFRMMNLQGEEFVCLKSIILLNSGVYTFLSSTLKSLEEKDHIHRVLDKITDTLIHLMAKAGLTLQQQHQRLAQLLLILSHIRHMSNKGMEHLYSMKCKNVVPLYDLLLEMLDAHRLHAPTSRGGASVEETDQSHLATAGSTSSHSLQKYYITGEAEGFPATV
In short: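 Agonist-mode confirmation run in the presence of 10.0nM (final) ICI-182,780 antagonist. The reporter was ERE-driven luciferase in VM7Luc4E2 cells, grown in charcoal-stripped serum. Cells were exposed to 15-concentration compound series for 22hr, then ONE-Glo luminescence was read.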

[16] = qHTS assay to identify small molecule agonists or antagonists of the thyroid stimulating hormone receptor (TSHR) signaling pathway - wild type cell line counter screen (AID 1259384; calls by dose curve); conditions: HEK293 wild type, cAMP HTRF counter-screen, hits give high values; series mostly up to 92.4 µM
In short: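 Wild-type HEK293 cells were plated 18 h at 37 C/5% CO2, pin-dosed with compound plus Ro20-1724 medium, held 30 min at room temperature, then given cAMP-d2 and anti-cAMP-cryptate; fluorescence was read after 1 h. Fifteen concentrations, triplicate.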

[17] = molecular target: Thyrotropin receptor (Homo sapiens) (UniProt P16473); experiment: qHTS assay to identify small molecule antagonists of the thyroid stimulating hormone receptor (TSHR) signaling pathway (AID 1259385; calls by dose curve; note: nearly all actives have a fitted effect of over 20% in size); conditions: TSHR-HEK293 cAMP HTRF, TSH-stimulated antagonist mode; series mostly up to 92.4 µM
Sequence of Thyrotropin receptor (Homo sapiens) (P16473 whole entry, looked up): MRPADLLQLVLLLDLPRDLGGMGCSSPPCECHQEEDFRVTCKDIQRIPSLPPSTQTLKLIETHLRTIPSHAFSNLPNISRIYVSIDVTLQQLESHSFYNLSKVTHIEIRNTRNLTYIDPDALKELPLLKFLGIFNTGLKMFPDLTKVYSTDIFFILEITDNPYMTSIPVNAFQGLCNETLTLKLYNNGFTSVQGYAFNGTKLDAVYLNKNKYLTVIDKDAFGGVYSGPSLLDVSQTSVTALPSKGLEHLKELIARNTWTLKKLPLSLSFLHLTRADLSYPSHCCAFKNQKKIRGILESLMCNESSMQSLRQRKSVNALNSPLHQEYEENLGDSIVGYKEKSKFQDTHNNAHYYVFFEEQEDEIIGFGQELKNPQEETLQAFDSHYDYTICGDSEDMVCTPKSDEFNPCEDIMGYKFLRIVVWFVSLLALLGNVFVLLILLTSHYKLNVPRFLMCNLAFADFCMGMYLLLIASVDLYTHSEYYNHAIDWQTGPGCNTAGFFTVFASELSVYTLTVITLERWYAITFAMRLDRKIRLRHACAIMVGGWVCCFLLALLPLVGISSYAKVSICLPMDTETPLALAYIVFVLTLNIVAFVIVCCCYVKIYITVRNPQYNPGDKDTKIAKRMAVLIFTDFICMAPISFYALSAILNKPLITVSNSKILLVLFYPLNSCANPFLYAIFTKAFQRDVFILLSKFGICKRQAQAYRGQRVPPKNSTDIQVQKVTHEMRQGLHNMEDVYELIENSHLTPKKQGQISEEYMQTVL
In short: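 TSHR-HEK293 cells were plated and held 18 h at 37C/5% CO2, then given compound plus Ro20-1724 and stimulated with TSH at 1.5 ng/mL final. After 30 min at room temperature, cAMP was detected with cAMP-d2/anti-cAMP-cryptate (1 h) by fluorescence.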

[18] = molecular target: Androgen receptor (Homo sapiens) (UniProt P10275); experiment: qHTS assay to identify small molecule agonists of the androgen receptor (AR) signaling pathway in the presence of an antagonist (AID 1259381; calls by dose curve; note: nearly all actives have a fitted effect of over 15% in size); conditions: MDA-kb2 MMTV-luciferase, AR agonist + nilutamide, 16 h; series mostly up to 42.5 µM
Sequence of Androgen receptor (Homo sapiens) (P10275 whole entry, looked up): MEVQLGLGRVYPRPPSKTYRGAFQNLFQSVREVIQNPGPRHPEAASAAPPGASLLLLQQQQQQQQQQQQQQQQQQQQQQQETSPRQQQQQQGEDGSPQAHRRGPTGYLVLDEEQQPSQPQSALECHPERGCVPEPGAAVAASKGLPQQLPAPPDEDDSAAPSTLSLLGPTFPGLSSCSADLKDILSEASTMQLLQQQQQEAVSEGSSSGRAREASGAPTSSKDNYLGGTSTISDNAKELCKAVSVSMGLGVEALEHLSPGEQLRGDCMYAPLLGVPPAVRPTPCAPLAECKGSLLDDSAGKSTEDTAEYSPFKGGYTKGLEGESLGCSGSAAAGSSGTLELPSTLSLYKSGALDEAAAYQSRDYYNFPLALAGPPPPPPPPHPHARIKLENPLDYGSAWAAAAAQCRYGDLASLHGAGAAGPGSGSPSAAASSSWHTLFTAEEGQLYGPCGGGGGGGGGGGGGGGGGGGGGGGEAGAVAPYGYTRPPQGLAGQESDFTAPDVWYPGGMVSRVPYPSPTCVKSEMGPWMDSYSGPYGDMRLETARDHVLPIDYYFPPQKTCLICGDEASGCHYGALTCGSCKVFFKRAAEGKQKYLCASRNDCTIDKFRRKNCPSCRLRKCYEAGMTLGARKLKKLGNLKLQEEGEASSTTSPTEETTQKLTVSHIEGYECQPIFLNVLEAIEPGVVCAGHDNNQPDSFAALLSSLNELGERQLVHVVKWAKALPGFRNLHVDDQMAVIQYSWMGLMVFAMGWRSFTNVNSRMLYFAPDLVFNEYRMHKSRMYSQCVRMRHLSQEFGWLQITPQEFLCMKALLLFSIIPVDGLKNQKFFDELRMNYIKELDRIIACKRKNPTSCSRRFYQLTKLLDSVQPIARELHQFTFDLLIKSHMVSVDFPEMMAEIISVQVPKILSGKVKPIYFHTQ
In short: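 Agonist-mode confirmation run against 3.0 uM final nilutamide: compounds titrated at 15 concentrations onto MDA-kb2 MMTV-luciferase reporter cells. Luminescence measured with ONE-Glo following 16 hr incubation, 37C, 0% CO2.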
% is set by controls: 0 for no effect and ±100 for the full control effect.

COc1cc(-c2ccc(=O)[nH]n2)ccc1OC(F)F
inactive: outcome [1] | outcome [2] | outcome [3] | Potency [4] | outcome [5] | Potency [6] | Potency [7] | outcome [8] | Potency [9] | Potency [10] | Potency [11] | Potency [12] | Potency [13] | outcome [14] | outcome [15] | outcome [16] | outcome [17]

CN(C)[C@@H]1C(=O)C(C(=O)NCN2CCCC2)=C(O)[C@@]2(O)C(=O)C3=C(O)c4c(O)cccc4[C@@](C)(O)C3C[C@@H]12 (stereo partly drawn)
inactive: outcome [1] | outcome [2] | outcome [3] | Potency [4] | outcome [5] | Potency [6] | Potency [7] | outcome [8] | Potency [9] | Potency [10] | Potency [11] | Potency [12] | Potency [13] | outcome [16]

CCC(C)(CN(C)C)OC(=O)c1ccccc1 (stereo not drawn)
inactive: outcome [1] | outcome [2] | outcome [3] | Potency [4] | outcome [5] | Potency [6] | Potency [7] | outcome [8] | Potency [9] | Potency [10] | Potency [11] | Potency [12] | Potency [13]

COC(=O)C1=C(C)NC(C)=C(C(=O)OC(C)C)C1c1cccc2nonc12 (stereo not drawn)
active: Potency [11] 26.6 µM
inactive: outcome [1] | outcome [2] | outcome [3] | Potency [4] | outcome [5] | outcome [8] | Potency [10] | Potency [12] | Potency [13] | Potency [18] | outcome [14] | outcome [16]

CC(C)C[C@@H](N)C(=O)O
inactive: activity change, negative = cytotoxicity [1] -0.157% [at 19 µM] | viability change, negative = cytotoxic [2] -2.1% [at 19 µM] | outcome [3] | activity change, negative = inhibition [4] 7.66% [at 19 µM] | activity change, negative = cytotoxicity [5] -1.99% [at 19 µM] | viability change, negative = cytotoxic [6] -2.88% [at 19 µM] | viability change, negative = cytotoxic [7] 1.81% [at 19 µM] | activity change [8] -0.808% [at 18.9 µM] | activity change, negative = cytotoxicity [12] 0.366% [at 19 µM] | activity change, negative = cytotoxicity [13] 2.37% [at 19 µM] | activity change, negative = cytotoxicity [14] 1.92% [at 19 µM] | cAMP activity change [16] 1.68% [at 18.9 µM]

CCN[C@@H]1C[C@H](N)[C@@H](OC2OC(CN)=CCC2N)[C@H](O)[C@H]1O[C@H]1OC[C@](C)(O)[C@H](NC)[C@H]1O (stereo partly drawn)
inactive: activity change, negative = cytotoxicity [1] 0.862% [at 0.349 µM] | viability change, negative = cytotoxic [2] 0.329% [at 0.349 µM] | outcome [3] | activity change, negative = inhibition [4] 3.34% [at 0.349 µM] | activity change, negative = cytotoxicity [5] 1.54% [at 0.349 µM] | viability change, negative = cytotoxic [6] -1.56% [at 0.349 µM] | viability change, negative = cytotoxic [7] 0.171% [at 0.349 µM] | activity change [8] 0.0974% [at 0.349 µM] | activity change, negative = inhibition [9] 2.07% [at 0.349 µM] | activity change, negative = cytotoxicity [12] 0.828% [at 0.35 µM] | activity change, negative = cytotoxicity [13] 6.54% [at 0.349 µM]

O=[N+]([O-])c1ccc(/C=N\O)o1
inactive: outcome [1] | outcome [2] | outcome [3] | Potency [4] | outcome [5] | Potency [6] | Potency [7] | outcome [8] | Potency [10] | Potency [11] | Potency [12] | Potency [13] | outcome [15] | outcome [16] | outcome [17]

CCCCCCC#CC(=O)OC
inactive: outcome [1] | outcome [2] | Potency [4] | outcome [5] | Potency [6] | Potency [7] | outcome [8] | Potency [9] | Potency [10] | Potency [11] | Potency [12] | Potency [13] | outcome [14]
